Rows were chosen to be rich in hits. Some 0.81% of all compounds tested hit in one or more screens of this group.
AMA1-RON2 inh = inhibitors of Plasmodium falciparum AMA1-RON2 interaction; AlphaScreen AMA1-biotinylated RON2 peptide binding; Potency, µM (highest dose often 58.2 µM), most hits filed as inhibitors; 0.2% of 360,000 active; AID 720542; also: nearly all actives have a fitted effect of over 45% in size
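AMA1 (3D7) with his tag at 25 nM final met compounds first, then biotinylated RON2 peptide at 25 nM; detection used donor plus acceptor beads, 10 µg/mL apiece, read by AlphaScreen after 30 min at room temperature.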
Tb PYK inh = inhibitors of Trypanosoma brucei pyruvate kinase | AID 624173 | Potency, µM (series often up to 76.8 µM), hits mostly inhibitors | TbPYK enzyme, Kinase-Glo Plus ATP luminescence, 45 min | Q57TT1 | 0.12% of 410,000 active; also: nearly all actives have a fitted effect of over 50% in size
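Assay buffer: 50 mM TEA pH 7.2, 100 mM KCl, 10 mM MgCl2, 0.05% BSA, 0.01% Tween-20. Pyruvate kinase from T. brucei plus substrate met compound, then ADP (130 uM final). Luminescence was read post 45 min RT.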
RE007 growth inh = less growth of the S. pombe RE007 Vpr strain. AID 651644. Potency, µM (doses to about 92.2 µM), actives largely listed as inhibitors. 0.21% of 360,000 active. S. pombe RE007 Vpr strain, BacTiter-Glo ATP luminescence, 24 h; active = well fitted falling curve with a large enough effect; inconclusive = small, poorly fitted or top-dose-only effect; inactive = no such curve, though single readings can be large or run the other way; also: nearly all actives have a fitted effect of over 50% in size
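Fission yeast RE007 carrying one integrated HIV-1 vpr copy, seeded at OD 0.01 in PMG+AL medium with 23 nL pinned compound. Grown 24 h at 30 degrees; viability read by BacTiter-Glo luminescence after 5 min.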
LmPK inh = inhibitors of Leishmania mexicana pyruvate kinase. purified LmPK, Kinase-Glo ATP luminescence, 1 h. Potency, µM (doses to about 57.5 µM), usual class: inhibitors. Q27686. 0.37% of 290,000 active
Target sequence (Q27686 whole entry, looked up): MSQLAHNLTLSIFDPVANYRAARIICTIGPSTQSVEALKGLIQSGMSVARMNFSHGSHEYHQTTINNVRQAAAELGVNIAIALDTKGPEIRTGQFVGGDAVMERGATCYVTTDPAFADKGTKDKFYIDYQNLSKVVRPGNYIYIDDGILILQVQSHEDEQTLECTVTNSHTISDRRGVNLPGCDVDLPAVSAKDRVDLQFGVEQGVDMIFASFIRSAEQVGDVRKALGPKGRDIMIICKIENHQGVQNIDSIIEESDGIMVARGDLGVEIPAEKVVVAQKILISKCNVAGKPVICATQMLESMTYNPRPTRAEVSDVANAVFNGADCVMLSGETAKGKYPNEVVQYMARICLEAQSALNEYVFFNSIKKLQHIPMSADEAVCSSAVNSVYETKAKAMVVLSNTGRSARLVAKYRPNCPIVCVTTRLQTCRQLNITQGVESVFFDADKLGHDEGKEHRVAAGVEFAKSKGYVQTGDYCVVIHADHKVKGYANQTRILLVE
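Screened at intermediate enzyme activity to detect both inhibitors and activators: LmPK at 0.1 nM, with a 0.5 nM enzyme column as activation reference. PEP 0.5 mM, ADP 0.1 mM; ATP detected by luminescence after 1 h.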
SARS PLP yeast = SARS-CoV PLP inhibition in yeast. S. cerevisiae expressing SARS-CoV PLpro, growth rescue. 0.19% of 330,000 active. Potency, µM (highest dose often 32.9 µM), most hits filed as activators. AID 485353; calls by dose curve; also: nearly all actives have a fitted effect of over 55% in size
Hits are given with their value; – = inactive; ? = inconclusive; · = no result shown; ! = a repeat was not active; [ ] = dose if it differs, or a comment. Unless noted, calls follow the shape of the dose curve; as a rule, active = well fitted curve in the direction sought with a large enough effect; inconclusive = small, poorly fitted or top-dose-only effect, or another doubt; inactive = no such curve, though single readings can be large; an effect the other way counts as inactive or inconclusive.

SMILES	AMA1-RON2 inh	Tb PYK inh	RE007 growth inh	LmPK inh	SARS PLP yeast
Cc1cccc(O)c1C	–	–	–	·	–
O=C(c1ccccc1)c1nnc(-c2ccccc2F)o1	–	–	–	14µM	–
COc1ccc(C2c3c(n(C)c4ccccc34)C(=O)N2CC(=O)Nc2ccc(Cl)cc2)cc1 (configuration not stated)	·	–[15.4 µM]	·	·	·
Cn1ccc2c(-c3ccc(C(C)(C)C)cc3)cc3c(c21)C1CCC3C1 (configuration not stated)	–	–	–	·	·
COc1ccc(CNC(=O)c2cn(Cc3ccccc3OC)c(=O)s2)cc1	–	–	–[18.4 µM]	·	·
COc1ccc(C(O)c2nc(-c3ccccc3OC)cs2)cc1 (configuration not stated)	–	–	–	·	·
COc1ccc(N2CCN(C(=O)c3oc4ccccc4c3C)CC2)cc1	14µM	–	–	–	–
CCCCCCC(O)C/C=C\CCCCCCCC(=O)O (configuration not stated)	·	–	·	·	·
COc1cc(/C=C/[N+](=O)[O-])ccc1OC(=O)c1cccnc1	–	?	8.9µM	–	–
CC(C)(C)OC(=O)N(Cc1ccccc1)Cc1ccccc1OCc1cccc(NC(=O)C2CCC2)c1	–	–	–	·	·
COc1cc(-c2coc3c(C(=O)NCc4ccc(N(C)C)cc4)cccc23)ccc1O	32µM	–	–	·	·
COc1ccc(N=c2ssnc2Cl)cc1	–	–	?	–	–
O=Nc1ccc(NOC(=O)c2ccccc2)cc1	–	?	10µM	12.6µM	–
Cc1[nH]n(-c2ccc([N+](=O)[O-])cc2)c(=O)c1C=NCCN1CCN(C(=O)c2cccc(F)c2)CC1	–	–	8.9µM	?	–
O=C(OCC(=O)N1CCN(C(=O)c2ccco2)CC1)c1cc(-c2ccc(Cl)c(Cl)c2Cl)nc2ccccc12	–	–	–	–	–
CCN(CC)C(=O)[C@@]1(c2ccccc2)C[C@@H]1CN	·	–	·	·	·
Cc1ccc(C(=O)NC(=S)Nc2c(C)ccc3nsnc23)cc1	–	–	–	–	12.6µM
N/C(=N\OC(=O)c1ccc(F)cc1)c1ccccc1	–	?	?	7.94µM	–
C[n+]1c(-c2ccccc2)cc2c(=Cc3ccccc3)c3ccccc3n21	15.8µM	–	?	·	·
Cc1cc2oc(C(=O)N(Cc3ccc(N(C)C)cc3)CC3CCCO3)c(C)c2cc1C (configuration not stated)	14µM	–	–	–	–
CCCSCCCNC(=O)C1CCCN(c2nn3cc(-c4ccc(OC)cc4)nc3s2)C1 (configuration not stated)	·	–[15.4 µM]	·	·	·
COc1ccc(N2CCN(C(=O)c3cc(-c4cccs4)nc4ccccc34)CC2)cc1	13µM	–	–	–	–
Cc1ccccc1-n1c(O)c(/C=N/NC(=O)c2ccccc2O)c(=O)[nH]c1=S	–	–	–	–	–
Cc1ccc(/C=N/n2c(-c3ccco3)n[nH]c2=S)cc1	–	?	–	–	–
O=C(OCC(=O)N1CCN(C(=O)c2ccco2)CC1)c1cc(-c2ccco2)nc2ccccc12	21.2µM	?	–	–	–
SMILES	AMA1-RON2 inh	Tb PYK inh	RE007 growth inh	LmPK inh	SARS PLP yeast
O=C(N/N=C\c1c(O)ccc2ccccc12)c1ccc(S(=O)(=O)N2CCCCC2)cc1	–	–	–	–	4µM
COc1ccc(N2C(=O)CC(N3CCN(c4ccc(S(=O)(=O)N5CCCC5)cc4)CC3)C2=O)cc1 (configuration not stated)	–	–	–	–	–
CCc1nn(CC(=O)N2CCC(C)CC2)c(=O)c2cc3occc3n12	·	–	·	·	·
CC1CCCN(C2=C(NS(=O)(=O)c3ccc(Br)cc3)C(=O)c3ccccc3C2=O)C1 (configuration not stated)	?	–	–	–	–
CC1(C)OC(=O)C(=Cc2ccc(-c3ccc(Cl)c(C(=O)O)c3)o2)C(=O)O1	–	16µM	–	–	–
Cc1cc(C(=O)OCC(=O)N2CCC(c3ccccc3)=N2)ccc1[N+](=O)[O-]	–	–	–	·	–
Cc1ccccc1N1C(=O)CC(N(O)c2ccccc2)C1=O (configuration not stated)	–	–	–	–	–
O=C(CCn1c(=O)oc2ccccc21)N1CCC2(CC1)OCCO2	–	15.8µM	–	–	–
CCOC(=O)c1ccc(N=c2ssnc2Cl)cc1	–	35µM	?	–	–
O=C1C=CC(=Nc2ccc(F)cc2)O1	–	?	5µM	·	·
CC(C)=CCN1CCN(CCC2=C(C)CCCC2(C)C)CC1CCO (configuration not stated)	–	–	–	–	–
CN(C1=C(N2CCCCC2)C(=O)c2ccccc2C1=O)c1ccccc1	9.5µM	–	–	?	?
Cc1ccc(NC(=O)C(=O)NCC(c2cccnc2)N2CCOCC2)cc1C (configuration not stated)	·	–	·	·	·
CN(C)c1ccc(C(CNC(=O)c2ccc(C#N)cc2)c2c[nH]c3ccccc23)cc1 (configuration not stated)	14µM	–	–	–	–
Cc1ccc2nc(-c3ccc4c(c3)OCCO4)cn2c1	–	–	?	14µM	–
CN(C)c1ccc(N=c2sc3ccccc3n2C)cc1	24µM	?	–	–	–
Cn1c(=Nc2ccccc2)sc2ccccc21	–	–	–	–	–
C=CCNC(=S)NNC(=O)c1cccn(Cc2ccc(Cl)cc2Cl)c1=O	–	11.2µM	–	–	–
Oc1cccc(Nc2c3ccccc3nc3ccccc23)c1	–	–	·	–	–
N#Cc1ccc(N=c2ssnc2Cl)cc1	–	14µM	35µM!	–	–
Cc1ccc2oc(C(=O)N(Cc3ccc(N(C)C)cc3)CC3CCCO3)c(C)c2c1 (configuration not stated)	18µM	–	–	–	–
COC1=C(C(=O)O)N2C(=O)[C@@H](NC(=O)C(N)C3C=CCC=C3)[C@H]2SC1 (some centres not stated)	·	–	·	·	·
O=C1c2ccccc2-c2onc3ccc(NCCCn4ccnc4)c1c23	24µM	–	–	–	–
CCOP(=O)(OCC)C(Cc1ccc(OC)c(OC)c1)N=C(c1ccccc1)c1ccccc1 (configuration not stated)	–	–	–[18.4 µM]	·	·
Cc1ccc(NC(=O)c2ccccc2O)cc1	–	–	32µM	–	–
O=[N+]([O-])c1ccc(Cl)cc1P(=O)(O)c1cc(Cl)ccc1[N+](=O)[O-]	–	–	–	·	·
C/C(=N\NC(=O)c1cccc2ccccc12)c1cccs1	–	–	–	–	–
C[C@H]1Cc2c(COc3ccccc3)nc3c(c2CO1)CN(C(=O)C1CC1)CC3	·	·	·	–[11.5 µM]	·
